Data on 23 molecules can be found in PubChem BioAssay (EPA / NIEHS).

Molecules are shown by their SMILES. Several values for one entry are separate records, joined by “and”; a condition that tells them apart may be missing. Equal values may be shown once. A structure can be active in one record and inactive in another. Activity calls are given as the source filed them. The calls were made as follows: active = hit-call score of the fitted dose curve at least 0.9, where 1 is the maximum; inactive = score below 0.9.

Read-out in assay [1]: Tissue Factor, F3 (gene 2152)
Briefly: BSK_CASM3C_TissueFactor: BioMAP Diversity Plus: CASM3C Assay for Tissue Factor Biomarker Activity (AID 2283052).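 Also: cell surface tissue factor protein level read by ELISA.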 As to conditions: primary human coronary artery smooth muscle cells; actives raise or lower the signal.

Read-out in assay [2]: Interferon-gamma inducible Protein 10 (IP10), CXCL10 (gene 3627)
As to the kind of experiment: BSK_hDFCGF_IP10: BioMAP Diversity Plus: hDFCGF Assay for Interferon-gamma inducible Protein 10 (IP10) Biomarker Activity (AID 2283053). As to conditions: primary human foreskin fibroblasts; actives raise or lower the signal. The procedure, abridged: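 ELISA read-out of IP-10 (CXCL10) from primary human skin fibroblasts, 24 h after compound addition. Gain or loss of signal versus DMSO baseline, bidirectional curve fitting.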

Read-out in assay [3]: Urokinase-type plasminogen activator receptor (uPAR), PLAUR (gene 5329)
As to the kind of experiment: BSK_CASM3C_uPAR: BioMAP Diversity Plus: CASM3C Assay for Urokinase-type plasminogen activator receptor (uPAR) Biomarker Activity (AID 2283054).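 Also: cell-surface uPAR protein level quantified by ELISA.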 The following applies: primary human coronary artery smooth muscle cells; actives raise or lower the signal.

Read-out in assay [4]: Vascular cell adhesion molecule 1 (VCAM1), VCAM1 (gene 7412)
Briefly: BSK_CASM3C_VCAM1: BioMAP Diversity Plus: CASM3C Assay for Vascular cell adhesion molecule 1 (VCAM1) Biomarker Activity (AID 2283055).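 Also: VCAM-1 protein level quantified by ELISA on the cells.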 As to conditions: primary human coronary artery smooth muscle cells; actives raise or lower the signal.

Read-out in assay [5]: Collagen III, COL3A1 (gene 1281)
As to the kind of experiment: BSK_hDFCGF_CollagenIII: BioMAP Diversity Plus: hDFCGF Assay for Collagen III Biomarker Activity (AID 2283056). As to conditions: primary human foreskin fibroblasts; actives raise or lower the signal. The procedure, abridged: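 Response relative to DMSO, fitted in both directions, reflects ELISA-measured collagen III in human primary skin fibroblasts 24 h after compound addition.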

Read-out in assay [6]: Epidermal growth factor receptor (EGFR), EGFR (gene 1956)
Briefly: BSK_hDFCGF_EGFR: BioMAP Diversity Plus: hDFCGF Assay for Epidermal growth factor receptor (EGFR) Biomarker Activity (AID 2283057). As to conditions: primary human foreskin fibroblasts; actives raise or lower the signal. Put shortly: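 ELISA readout of EGFR on human dermal fibroblasts (primary foreskin cells), 24 h post-dosing; bidirectional curve fit vs DMSO baseline, gain or loss of signal scored.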

Read-out in assay [7]: Interleukin-8 (IL8), CXCL8 (gene 3576)
As to the kind of experiment: BSK_hDFCGF_IL8: BioMAP Diversity Plus: hDFCGF Assay for Interleukin-8 (IL8) Biomarker Activity (AID 2283058). As to conditions: primary human foreskin fibroblasts; actives raise or lower the signal. The procedure, abridged:
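Fibroblast monolayers (human foreskin, hDFCGF) received test chemical for 24 h before ELISA detection of IL-8; either increases or decreases relative to DMSO count as activity.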

Assay [8] in a line: BSK_hDFCGF_Proliferation: Cell Proliferation Assessment in the BioMAP Diversity Plus: hDFCGF Assay (AID 2283059).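 Also: curves fitted for both rise and fall of signal versus DMSO baseline.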 As to conditions: primary human foreskin fibroblasts. The procedure, abridged:
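Total protein read at 560 nm after 0.1% SRB staining of TCA-fixed human skin fibroblasts, […]. Activity is fitted in both directions relative to DMSO as baseline.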

Read-out in assay [9]: Macrophage colony-stimulating factor (MCSF), CSF1 (gene 1435)
Briefly: BSK_hDFCGF_MCSF: BioMAP Diversity Plus: hDFCGF Assay for Macrophage colony-stimulating factor (MCSF) Biomarker Activity (AID 2283060). The following applies: primary human foreskin fibroblasts; actives raise or lower the signal. The procedure, abridged:
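fibroblasts (human foreskin, primary), 24 h post-dose; M-CSF by ELISA; bidirectional fit, DMSO = baseline.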

The nature of assay [10]: BSK_hDFCGF_SRB: Viability Assessment in the BioMAP Diversity Plus: hDFCGF Assay (AID 2283061).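 Also: cells exposed to compound for 24 h before the read.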 As to conditions: primary human foreskin fibroblasts. Put shortly: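 SRB-based viability read on primary human skin fibroblasts at 24 h: TCA fixation, 0.1% dye, 560 nm. Gain or loss of signal is fitted against the DMSO negative control.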

For the molecule `COCCOc1cc2cc(C(=O)NC3CCN(C(C)C)CC3)n(CC(=O)Nc3ccc(Cl)cn3)c2cn1`, the result in [1], in [2], in assay [3], in [4], in assay [5] and in assay [6] was inactive. Also, the outcome in assay [7], in [8] and in [9] was inactive.

As for `O=C(O)c1cc(N=Nc2ccc(S(=O)(=O)Nc3ccccn3)cc2)ccc1O`, the result in assay [1], in assay [2], in [3], in assay [4], in assay [5] and in [6] was inactive. The result in assay [7], in assay [8] and in [9] was inactive.

For `CC(C)=CCC/C(C)=C\CO`, the outcome in [1], in assay [2], in assay [3], in assay [4], in assay [5] and in [6] was inactive. In addition, the result in assay [7] and in [9] was inactive. In [8], the AC50 (commonly the concentration at which the activity in the assay is half-maximal) was 0.171 µM (active).

With `CN(C)c1ccc(N=NS(=O)(=O)O)cc1`, the outcome in [1], in assay [2], in assay [3], in assay [4], in assay [6] and in assay [7] was inactive. For the same molecule, the half-maximal activity concentration (AC50) was 4.35 µM (active) in [5], 12.8 µM (active) in assay [8] and 9.62 µM (active) in assay [9].

With `CCCC(=O)OCC`, the result in [1], in assay [2], in assay [3], in assay [4], in assay [5] and in [6] was inactive. Moreover, the outcome in assay [7], in assay [8] and in [9] was inactive.

Take `CC(C)=CCCC(C)CCO` (stereo not drawn): the outcome in [1], in assay [2], in [3], in assay [4], in assay [5] and in assay [6] was inactive. For the same molecule, the result in assay [7] and in [9] was inactive. Further, the concentration at half-maximal activity (AC50) in assay [8] is 26.4 µM (active).

Take `CC(O)CN(CCN(CC(C)O)CC(C)O)CC(C)O` (stereo not drawn): the outcome in assay [1], in assay [2], in assay [3], in [4], in [5] and in [6] was inactive. The result in assay [7], in assay [8] and in [9] was inactive.

On to `CCOC(=O)c1ccc(C2CCC(NC[C@H](O)COc3ccc(O)c(NS(C)(=O)=O)c3)CC2)cc1` (stereo partly drawn), for which the result in [1] and in assay [3] was inactive. Moreover, the half-maximal activity concentration (AC50) is 21.8 µM (active) in assay [2]; 18.7 µM (active) in assay [4]; 13.4 µM (active) in assay [5]; 6.27 µM (active) in assay [6]; 27.2 µM (active) in assay [7]; 1.75 µM (active) in assay [8]. Further, the AC50 in [9] is 10.2 µM (active).

With `COc1ccc(/C=C/S(=O)(=O)NC(=O)c2ccc(C)cc2Cl)cc1`, the result in assay [1], in assay [2], in assay [3], in [4], in [5] and in assay [6] was inactive. For the same molecule, the outcome in assay [7] and in assay [9] was inactive. Further, in [8], the concentration at half-maximal activity (AC50) was 13.6 µM (active).

In the case of `CC(C)CC(C)(O)C#CC(C)(O)CC(C)C` (stereo not drawn), the outcome in [1], in assay [2], in assay [3], in assay [4], in [5] and in assay [6] was inactive. The outcome in [7], in assay [8] and in assay [9] was inactive.

On to `CC(C)CCCCCCOC(=O)c1ccc(C(=O)OCCCCCCC(C)C)c(C(=O)OCCCCCCC(C)C)c1`, for which the outcome in [1], in assay [2], in assay [3], in assay [4], in assay [5] and in assay [6] was inactive. Further, the outcome in assay [7], in [8] and in [9] was inactive.

With `C1N2CN3CN1CN(C2)C3`, the outcome in [1], in assay [2], in [3], in assay [4], in assay [5] and in [6] was inactive. Besides, the result in assay [7], in assay [8] and in assay [9] was inactive.

With `On1ccccc1=S`, the result in assay [1], in [4] and in assay [6] was inactive. Also, the concentration at half-maximal activity (AC50) is 0.422 µM (active) in assay [2]; 25.6 µM (active) in assay [3]; 1.41 µM (active) in assay [5]; 0.791 µM (active) in assay [7]; 0.148 µM (active) in assay [8]; 0.892 µM (active) in [9].

Take `CCOC(=O)COc1ccc2c(c1)CC(NCC(O)c1cccc(Cl)c1)CC2` (stereo not drawn): the result in assay [1], in [3] and in [4] was inactive. The AC50 is 26.3 µM (active) in assay [2]; 30.6 µM (active) in [5]; 33.4 µM (active) in [6]; 32.1 µM (active) in [7]; 9.71 µM (active) in [8]; 14.6 µM (active) in assay [9].

In the case of `O=C1CCCCCN1`, the result in assay [1], in assay [2], in [3], in [4], in assay [5] and in assay [6] was inactive. Moreover, the outcome in [7], in assay [8] and in assay [9] was inactive.

In the case of `CC(C)(O)c1coc(S(=O)(=O)NC(=O)Nc2c3c(cc4c2CCC4)CCC3)c1`, the result in assay [1], in assay [2], in assay [3], in [4], in assay [5] and in assay [6] was inactive. In addition, the outcome in assay [7], in assay [8] and in [9] was inactive.

On to `Cn1cnc([N+](=O)[O-])c1Sc1ncnc2nc[nH]c12`, for which the outcome in assay [1], in assay [2], in [3], in assay [4], in [5] and in [6] was inactive. Besides, the result in assay [7], in assay [8], in [9] and in assay [10] was inactive. Besides, the AC50 in assay [2] is 4.43 µM (active) and 7.98 µM (active); in [4] it was 15.6 µM (active) and 8.5 µM (active); in [5], 4.26 µM (active); in assay [8] it was 19.9 µM (active); in assay [9], 7.13 µM (active) and 9.58 µM (active).

For `Cc1[nH]cnc1C[C@H]1CCc2c(C)c3ccccc3n2C1=O`, the result in assay [1], in assay [2], in assay [4], in assay [6], in [7] and in assay [9] was inactive. In addition, the values for the AC50 in assay [3], in [5] and in assay [8] were 22 µM (active), 19.2 µM (active) and 21.9 µM (active), respectively.

Turning to `CC(C)CCO`, the result in [1], in assay [2], in assay [3], in [4], in [5] and in assay [6] was inactive. The outcome in [7] and in [9] was inactive. Further, the AC50 in assay [8] was 17.2 µM (active).

Take `CC(C)=CCC/C(C)=C/CO`: the result in assay [1], in assay [2], in [3], in assay [4], in assay [5] and in [6] was inactive. Besides, the result in [7], in assay [8] and in assay [9] was inactive.

For the molecule `COc1ccc2sc(C(=O)Nc3nnn[nH]3)c(OC(C)C)c2c1`, the AC50 is 7.08 µM (active) in [1]; 13.6 µM (active) in assay [2]; 13 µM (active) in [3]; 5.42 µM (active) in assay [5]; 8.61 µM (active) in assay [6]; 20.5 µM (active) in [7]. Moreover, the results for the AC50 in assay [8] and in assay [9] were 12.1 µM (active) and 11.4 µM (active), respectively. In addition, the outcome in [4] was inactive.

In the case of `COc1ccc(-n2nc(C(F)F)cc2-c2ccc(S(C)=O)cc2)cc1` (stereo not drawn), the result in assay [1], in [2], in assay [3], in assay [4], in assay [5] and in assay [6] was inactive. The result in [7], in [8] and in assay [9] was inactive.

`CC(C)CCCCCCCOC(=O)CCCCC(=O)OCCCCCCCC(C)C`: the outcome in assay [1], in [2], in [3], in [4], in assay [5] and in [6] was inactive. Moreover, the outcome in assay [7], in assay [8] and in assay [9] was inactive.
